Shown are actives, neighbours in structure and some others; about 3.4% of the full set was active somewhere.
GPR151 activ = activates the human receptor GPR151; activation, % at 11.2 µM; Q8TDV0; hit rate 1% among 650,000; PathHunter beta-arrestin GPR151 cells, luminescence; in the data active means activation above about 4.9%;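 further: 0% = median of compound wells and 100% = cells with positive control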
FBW7 activator = activators of human E3 ligase FBW7; Q969H0; AlphaScreen FBW7–phospho-cyclin E peptide binding, activator screen; normalized activity (activation), % at 26.1 µM; hit rate 0.13% among 650,000; in the data active means normalized activity above about 1.9%;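 further: purified mutant Fbw7 with reduced substrate affinity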
Target sequence (Q969H0 whole entry, looked up): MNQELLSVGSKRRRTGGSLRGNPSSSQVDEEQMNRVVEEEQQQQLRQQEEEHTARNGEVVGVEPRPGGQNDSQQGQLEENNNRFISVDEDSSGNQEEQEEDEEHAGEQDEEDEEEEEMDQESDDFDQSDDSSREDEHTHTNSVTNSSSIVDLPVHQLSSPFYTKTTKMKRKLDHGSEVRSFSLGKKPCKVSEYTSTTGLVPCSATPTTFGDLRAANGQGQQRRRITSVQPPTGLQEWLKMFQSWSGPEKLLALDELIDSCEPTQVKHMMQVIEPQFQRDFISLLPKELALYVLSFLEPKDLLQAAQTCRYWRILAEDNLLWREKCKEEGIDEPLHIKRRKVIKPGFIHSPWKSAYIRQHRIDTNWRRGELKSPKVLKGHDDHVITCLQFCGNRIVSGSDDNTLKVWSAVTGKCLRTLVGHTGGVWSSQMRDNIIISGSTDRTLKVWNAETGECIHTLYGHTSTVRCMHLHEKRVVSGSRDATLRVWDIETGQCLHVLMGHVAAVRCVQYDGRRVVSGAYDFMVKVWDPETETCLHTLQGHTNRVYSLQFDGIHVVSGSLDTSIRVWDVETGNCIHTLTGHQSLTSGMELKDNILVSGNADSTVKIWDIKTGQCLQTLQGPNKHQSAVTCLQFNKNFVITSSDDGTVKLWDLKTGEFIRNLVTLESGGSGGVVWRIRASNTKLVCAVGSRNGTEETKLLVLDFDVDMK
TEAD-YAP block = TEAD-YAP interaction inhibition | HEK-TIYL cells, TEAD-Gal4/YAP UAS-luciferase luminescence | inhibition, % at 9.12 µM | hit rate 1.4% among 640,000 | AID 1259422; in the data active means inhibition above about 32%;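 further: 0% = median of test compound wells and 100% = reference inhibitor wells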
MITF inh = human MITF inhibition, primary screen; O75030; AlphaScreen MITF homodimerization, bead proximity signal; inhibition, % at 2.6 µM; hit rate 0.91% among 650,000; AID 1259374; in the data active means inhibition above about 50%;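 further: 0% = vehicle wells with protein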
Starred values were filed as active, the others as inactive.

Results for Clc1ccc2nc(-c3ccccc3)cn2c1 ?
GPR151 activ: -9; FBW7 activator: 0; TEAD-YAP block: 77*; MITF inh: 12

What do the screens show for `Cc1noc(C)c1S(=O)(=O)Nc1ccc(C(=O)NC2CCCC2)cc1`?
GPR151 activ: -1; FBW7 activator: 0; TEAD-YAP block: 6; MITF inh: 10

Results for Cc1cc(C(=O)CSc2nnc3ccccn23)c(C)n1-c1ccc(Br)cc1 ?
GPR151 activ: -1; FBW7 activator: 0; TEAD-YAP block: -68; MITF inh: 1

Results for Cc1cc(C)n(CCNC2CCN(c3cccc(NC(=O)CC4CCCC4)c3)CC2)n1 ?
GPR151 activ: -1; FBW7 activator: 0; TEAD-YAP block: 42*; MITF inh: -8

Results for CCOc1cc(/C=C2/SC(=S)N(C(C)C(=O)O)C2=O)ccc1O (configuration not stated) ?
GPR151 activ: 1; FBW7 activator: 0; TEAD-YAP block: 21; MITF inh: 4

How did COc1cccc(Nc2cc(N3CCCCC3C)c3noc4c3c2C(=O)c2ccccc2-4)c1 (configuration not stated) do in these assays?
GPR151 activ: -1; FBW7 activator: -1; TEAD-YAP block: 6; MITF inh: 69*

What do the screens show for `COc1ccc(-c2nc3cc(C(C)C)ccc3o2)cc1N`?
GPR151 activ: -1; FBW7 activator: 0; TEAD-YAP block: 66*; MITF inh: 10

What do the screens show for `O=C(Nc1ccc(Oc2ccccc2)cc1)c1ccc(F)c(S(=O)(=O)N2CCOCC2)c1`?
GPR151 activ: 0; FBW7 activator: 0; TEAD-YAP block: 63*; MITF inh: -4

Results for COC(=O)c1ccc(C(=O)OC)c(S(=O)(=O)Nc2cc(OC)c(Cl)cc2OC)c1 ?
GPR151 activ: -2; FBW7 activator: 0; TEAD-YAP block: 45*; MITF inh: 10

How did c1ccc(/N=C2/N=C(Nc3ccccn3)c3ccccc32)nc1 do in these assays?
GPR151 activ: -1; FBW7 activator: 0; TEAD-YAP block: -8; MITF inh: 7

What do the screens show for `O=C(CCc1nnc(C2(c3ccc(Cl)cc3)CCC2)o1)N1C[C@@H]2CCC[C@H]1C2`?
GPR151 activ: 0; FBW7 activator: 0; TEAD-YAP block: -1; MITF inh: 10

Results for COC(=O)c1ccc(C(=O)OC)c(NC(=O)c2cc3nc(-c4ccc5c(c4)OCO5)cc(C(F)(F)F)n3n2)c1 ?
GPR151 activ: -1; FBW7 activator: 0; TEAD-YAP block: 7; MITF inh: 14

What do the screens show for `CCc1nc2sccn2c(=O)c1C(=O)N1CCCC1COC` (configuration not stated)?
GPR151 activ: 5; FBW7 activator: 0; TEAD-YAP block: -1; MITF inh: 2

Results for O=C(NCc1cccc(Oc2ccc(F)cc2)c1)c1ccccn1 ?
GPR151 activ: 0; FBW7 activator: 0; TEAD-YAP block: 54*; MITF inh: -3

Results for CC(C)CC(OC(=O)CN1C(=O)COc2ccccc21)C(=O)NC1CCCCC1 (configuration not stated) ?
GPR151 activ: 0; FBW7 activator: 0; TEAD-YAP block: 6; MITF inh: 1

Results for COc1cccc(OC)c1C(=O)N=c1sc2cc(F)ccc2n1C ?
GPR151 activ: 2; FBW7 activator: 0; TEAD-YAP block: 9; MITF inh: 11

How did CC(C)CC[n+]1ccccc1/C=C/c1ccc(N(C)C)cc1 do in these assays?
GPR151 activ: 1; FBW7 activator: 0; TEAD-YAP block: 91*; MITF inh: 6

What do the screens show for `CCOC(=O)C1=C(c2ccccc2)N=c2s/c(=C\c3ccc4c(c3)OCO4)c(=O)n2C1c1cc(C(C)C)c(OC)cc1C` (configuration not stated)?
GPR151 activ: -1; FBW7 activator: 2.7*; TEAD-YAP block: -3; MITF inh: 18

Results for OCc1nc2ccc(Cc3ccc4nc(CO)[nH]c4c3)cc2[nH]1 ?
GPR151 activ: 4; FBW7 activator: 0; TEAD-YAP block: 14; MITF inh: 3

How did Cc1nnc(NC(=O)CSc2nnc3n(C4CCCC4)c(=O)c4ccccc4n23)s1 do in these assays?
GPR151 activ: 1; FBW7 activator: 0; TEAD-YAP block: 3; MITF inh: -4

Results for COc1cccc(N2CCN(c3c(-c4ccc(C)cc4)c(=O)c3=O)CC2)c1 ?
GPR151 activ: 3; FBW7 activator: 0; TEAD-YAP block: 66*; MITF inh: 0

What do the screens show for `Cc1cccc2cc(CN(CCO)C(=O)Nc3ccc(F)cc3)c(=O)[nH]c12`?
GPR151 activ: 0; FBW7 activator: 2.3*; TEAD-YAP block: 13; MITF inh: 9

Results for CC(C)(C)c1ccc(Oc2c(C(F)(F)F)oc3c(CN4CCCC4)c(O)ccc3c2=O)cc1 ?
GPR151 activ: 0; FBW7 activator: 0; TEAD-YAP block: 36*; MITF inh: 10

What do the screens show for `c1cnc(Nc2nc(Nc3ccc(N4CCOCC4)cc3)c3ncn(-c4ccsc4)c3n2)cn1`?
GPR151 activ: 1; FBW7 activator: 0; TEAD-YAP block: 46*; MITF inh: -8

Results for Cc1[nH]ncc1-c1ccc(NC(=O)C2COc3c(F)cccc3C2)c(OCCN(C)C)c1 (configuration not stated) ?
GPR151 activ: -2; FBW7 activator: 0; TEAD-YAP block: 0; MITF inh: 0

What do the screens show for `O=C(CSc1cc(N2CCCC2)ncn1)c1ccccc1`?
GPR151 activ: -9; FBW7 activator: 0; TEAD-YAP block: 76*; MITF inh: 18

How did CCOC(=O)c1cnc2c(C)c(Cl)ccc2c1NCCCO do in these assays?
GPR151 activ: 1; FBW7 activator: 0; TEAD-YAP block: 2; MITF inh: 8

Results for N#Cc1sc2nccc(Nc3ccccc3)c2c1N ?
GPR151 activ: 0; FBW7 activator: 0; TEAD-YAP block: 34*; MITF inh: 6

What do the screens show for `CCCCCOc1ccc(Br)cc1/C(C)=N/NC1=NCCN1`?
GPR151 activ: 0; FBW7 activator: 0; TEAD-YAP block: 62*; MITF inh: -1
